High-throughput results as filed in PubChem BioAssay.
TDP1 cell noCPT = qHTS for Inhibitors of human tyrosyl-DNA phosphodiesterase 1 (TDP1): qHTS in cells in absence of CPT; Potency, µM (highest dose often 46.2 µM), without a hit: at the top dose activity change, negative = growth inhibition, hits mostly inhibitors; 420,000 compounds, 15% hits; DT40 Tdp1-/- hTDP1 cells, no CPT, ATP luminescence, 48 h; note: potency is the fitted concentration of half-maximal effect; nearly all actives have a fitted effect of over 55% in size
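Chicken DT40 Tdp1-/- cells stably complemented with human TDP1 were seeded at 400 cells/well with DMSO in place of 20 nM camptothecin. After compound pinning, cells grew at least 48 hr at 37 °C; viability read by CellTiter-Glo luminescence.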
HT1080-NT tox = kills 2HG-producing HT-1080-NT fibrosarcoma cells | Potency, µM (highest dose often 46.1 µM), for the others: at the top dose activity, negative = less viability, actives largely listed as cytotoxic | 360,000 compounds, 1.6% hits | HT-1080-NT fibrosarcoma viability, CellTiter-Glo ATP luminescence, 48 h;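 note: NT is the 2HG producing partner of a matched IDH1 knockdown line; potency is the fitted concentration of half-maximal effect; 0% = DMSO-treated cells and -100% = media-only wells without cells; nearly all actives have a fitted effect of over 55% in size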
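Toxicity toward the 2HG-producing NT line was scored as %Activity, normalised to DMSO and no-cell wells, from CellTiter-Glo luminescence after 48 hours' treatment.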
ELG1 repair inh = blocks ELG1-dependent DNA repair in HEK293T cells. HEK293T ELG1-luciferase reporter, luminescence, 16 h; DNA damage induced by 5-fluorouridine. Potency, µM (titrated, usually from 46.1 µM), without a hit: at the highest dose activity change, negative = inhibition, hits mostly inhibitors. 330,000 compounds, 2.3% hits; note: potency is the fitted concentration of half-maximal effect; nearly all actives have a fitted effect of over 55% in size
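5-Fluorouridine DNA damage + compound/DMSO, 2,000 cells/well, 16 h, 37 °C/5% CO2. ONE-Glo, 30 min RT, luminescence. Readout = decrease in reporter signal.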
TDP1 cell CPT = growth inhibition of DT40 Tdp1-/-;hTDP1 cells with camptothecin (screen for TDP1 inhibitors). 420,000 compounds, 12% hits. chicken DT40 Tdp1-/-;hTDP1 cells + 20 nM CPT, ATP luminescence, 48 h. AID 686979. Potency, µM (series often up to 46.2 µM), for inactives: at the highest dose activity change, negative = growth inhibition, actives largely listed as inhibitors; note: potency is the fitted concentration of half-maximal effect; nearly all actives have a fitted effect of over 55% in size
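Chicken DT40 Tdp1-/- cells stably complemented with human TDP1 were seeded at 400 cells/well in medium containing 20 nM camptothecin, exposed to pin-transferred compounds, and grown at 37 °C for at least 48 hr. Viability was read as ATP luminescence.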
HT1080 IDH1KD tx = toxicity to HT-1080 IDH1 knockdown cells (counter line); HT-1080 IDH1 knockdown viability, ATP luminescence, 48 h; Potency, µM (doses to about 46.1 µM), for inactives: top-dose activity, negative = toxicity, hits mostly cytotoxic; 360,000 compounds, 2% hits;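 note: potency is the fitted concentration of half-maximal effect; 0% = DMSO wells and -100% = cell-free medium wells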
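% activity derives from luminescence (CellTiter-Glo), normalised to DMSO and no-cell wells. HT-1080-IDH1KD cells, 750/well, had 48 h compound exposure at 37 °C.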
IL-1B inflam inh = inflammasome signaling inhibition, IL-1 beta readout; THP-1 LPS/ATP IL-1B secretion, AlphaLISA, 16 h; active compounds read low; activity change, % at 57.5 µM; 360,000 compounds, 4.7% hits; in the data active = activity change below about -50%; inconclusive = mostly about -30% to -49%
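Secreted IL-1B measured by AlphaLISA bead assay after 16 h compound exposure of THP-1 cells; compounds (final up to 57.5 uM) added 1 h before LPS (250 ng/mL) and ATP (1.25 mM) stimulation; lower signal means less secretion.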
An asterisk follows results filed as active; [ ] = dose if it differs, or a comment. Only some compounds are listed: those with a hit (about 19% of all), similar ones and a draw of the others. Unless noted, calls come from the whole dose curve; as a rule, active = well fitted curve in the direction sought with a large enough effect; inconclusive = small, poorly fitted or top-dose-only effect, or another doubt; inactive = no such curve, though single readings can be large; an effect the other way counts as inactive or inconclusive. Unless noted, % is set by controls: 0 for no effect and ±100 for the full control effect.

How did COc1ccc(C2=NN(C(N)=S)C(c3ccco3)C2)cc1 (centres undefined) do in these assays?
TDP1 cell noCPT: -23%; HT1080-NT tox: 9%; ELG1 repair inh: 12%; TDP1 cell CPT: inconclusive; HT1080 IDH1KD tx: -7%; IL-1B inflam inh: 0

Results for CN1CCC(=O)N([C@H](CSc2ccc(Br)cc2)c2ccccc2)CC1 ?
TDP1 cell noCPT: inconclusive; HT1080-NT tox: -4%; ELG1 repair inh: inconclusive; TDP1 cell CPT: inconclusive; HT1080 IDH1KD tx: -11%; IL-1B inflam inh: -4

How did Cc1ccc(C(=O)NC(NC(=S)Nc2ccc(S(N)(=O)=O)cc2)C(Cl)(Cl)Cl)cc1 (centres undefined) do in these assays?
TDP1 cell noCPT: inconclusive; HT1080-NT tox: -6%; ELG1 repair inh: 1%; TDP1 cell CPT: inconclusive; HT1080 IDH1KD tx: -5%; IL-1B inflam inh: -76*

How did Cc1ccc(NC(=O)C2CCCN(S(=O)(=O)c3c(C)noc3C)C2)c(Br)c1 (centres undefined) do in these assays?
TDP1 cell noCPT: inconclusive; HT1080-NT tox: -6%; ELG1 repair inh: inconclusive; TDP1 cell CPT: 21µM*; HT1080 IDH1KD tx: 1%; IL-1B inflam inh: -6

What do the screens show for `CCc1cccc2sc(N3CCN(C(=O)c4ccc([N+](=O)[O-])o4)CC3)nc12`?
TDP1 cell noCPT: inconclusive; HT1080-NT tox: -25%; ELG1 repair inh: -23%; TDP1 cell CPT: inconclusive; HT1080 IDH1KD tx: inconclusive; IL-1B inflam inh: -103*

Results for CCOCCCNC(=O)Cn1nc(CC)n2c(cc3c(OC)cccc32)c1=O ?
TDP1 cell noCPT: -1%; TDP1 cell CPT: -10%

Results for Cc1cccc(-c2nnc(C3CCN(S(=O)(=O)c4cccc(Cl)c4)CC3)o2)c1 ?
TDP1 cell noCPT: 2.9µM*; TDP1 cell CPT: 3.7µM*

How did CSc1cccc(NC(=O)CN(C)S(=O)(=O)c2ccc(C)cc2)c1 do in these assays?
TDP1 cell noCPT: 16µM*; HT1080-NT tox: -11%; ELG1 repair inh: -29%; TDP1 cell CPT: inconclusive; HT1080 IDH1KD tx: -2%; IL-1B inflam inh: -11

How did COc1ccc(NC(=O)COC(=O)c2ccc3ccccc3n2)c(OC)c1 do in these assays?
TDP1 cell noCPT: 2%; HT1080-NT tox: -1%; ELG1 repair inh: 21%; TDP1 cell CPT: -1%; HT1080 IDH1KD tx: 9%; IL-1B inflam inh: 4

How did Cc1ccc([C@@H]2CC(=O)[C@@H]3CN(S(=O)(=O)c4ccc(C)cc4)[C@H](c4ccc(Cl)cc4)C[C@@H]3N2S(=O)(=O)c2ccc(C)cc2)cc1 do in these assays?
TDP1 cell noCPT: inconclusive; HT1080-NT tox: 1%; TDP1 cell CPT: 7%; HT1080 IDH1KD tx: 10%; IL-1B inflam inh: 25

What do the screens show for `COC(=O)c1cc(N/C(N)=N/c2nc(C)cc(C)n2)cc(C(=O)OC)c1`?
TDP1 cell noCPT: inconclusive; HT1080-NT tox: -6%; TDP1 cell CPT: inconclusive; HT1080 IDH1KD tx: -2%; IL-1B inflam inh: 17

What do the screens show for `COc1cccc(OCCN2CCN(c3ncnc4c3cnn4-c3ccccc3)CC2)c1`?
TDP1 cell noCPT: inconclusive; HT1080-NT tox: inconclusive; ELG1 repair inh: inconclusive; TDP1 cell CPT: inconclusive; HT1080 IDH1KD tx: inconclusive; IL-1B inflam inh: -7

What do the screens show for `Cc1ccc(N2C(=O)CSC2c2cccnc2)c(Cl)c1` (centres undefined)?
TDP1 cell noCPT: 21µM*; HT1080-NT tox: inconclusive; ELG1 repair inh: -22%; TDP1 cell CPT: 18µM*; HT1080 IDH1KD tx: inconclusive; IL-1B inflam inh: 26

How did Cc1occc1C(=O)N1CCCC(CCC(=O)NCc2ccc(F)c(F)c2)C1 (centres undefined) do in these assays?
TDP1 cell noCPT: 21µM*; HT1080-NT tox: -9%; ELG1 repair inh: 5%; TDP1 cell CPT: inconclusive; HT1080 IDH1KD tx: 21%; IL-1B inflam inh: 5

How did O=c1c2sccc2n(Cc2cc(=O)n3ccccc3n2)c(=O)n1-c1cccc(C(F)(F)F)c1 do in these assays?
TDP1 cell noCPT: -8%; TDP1 cell CPT: -5%

How did Cn1c2ccccc2c2c(C(=O)N3CCN(c4cccc(C(F)(F)F)c4)CC3)cn(C3CCCCC3)c(=O)c21 do in these assays?
TDP1 cell noCPT: 16µM*; TDP1 cell CPT: inconclusive

How did NC(=O)C1CCN(c2csc3ccc(F)cc3c2=O)CC1 do in these assays?
TDP1 cell noCPT: -11%; TDP1 cell CPT: -9%

Results for COc1cc(-c2c(OC)cccc2OC)cc2c1OCCN(C(=O)CCC(=O)c1ccc(F)cc1)C2 ?
TDP1 cell noCPT: -7%; TDP1 cell CPT: -90%[9.04 µM]

What do the screens show for `CC1CN2C(c3ccc([N+](=O)[O-])cc3)=CSC2=N1` (centres undefined)?
TDP1 cell noCPT: -7%; HT1080-NT tox: -2%; ELG1 repair inh: 23%; TDP1 cell CPT: 5%; HT1080 IDH1KD tx: 7%; IL-1B inflam inh: 14

How did COc1ccc(-c2ccc(CN3C(C(C)C)C(=O)N(Cc4cn(CCC5OCCCO5)nn4)CCS3(=O)=O)cc2)cn1 (centres undefined) do in these assays?
TDP1 cell noCPT: 21µM*; HT1080-NT tox: 4%; TDP1 cell CPT: 15µM*; HT1080 IDH1KD tx: 6%; IL-1B inflam inh: 22

What do the screens show for `COc1ccc(C(C(=O)NCc2ccccc2)N(C(=O)c2snc(C(N)=O)c2N)c2ccccc2OC)cc1` (centres undefined)?
TDP1 cell noCPT: inconclusive; HT1080-NT tox: -12%; ELG1 repair inh: 18µM*; TDP1 cell CPT: inconclusive; HT1080 IDH1KD tx: -9%; IL-1B inflam inh: -55*

Results for COc1ccc(CC(N)c2csc(NC(=O)Nc3ccccc3-c3ccccc3)n2)cc1 (centres undefined) ?
TDP1 cell noCPT: inconclusive; HT1080-NT tox: 15µM*; TDP1 cell CPT: inconclusive; HT1080 IDH1KD tx: -9%; IL-1B inflam inh: -58*

How did Cc1cc(Br)ccc1NC(=O)CSCc1c(C)noc1C do in these assays?
TDP1 cell noCPT: -27%; HT1080-NT tox: 5%; ELG1 repair inh: -5%; TDP1 cell CPT: inconclusive; HT1080 IDH1KD tx: 14%; IL-1B inflam inh: -8

What do the screens show for `Cc1ccc(CN2C(=O)CN(C3CCCCCC3)C(=O)C2c2ccc(F)cc2)cc1` (centres undefined)?
TDP1 cell noCPT: 16µM*; TDP1 cell CPT: 18µM*

What do the screens show for `Cc1cc(-c2ccccc2)nc2oc(C(=O)NN)c(N)c12`?
TDP1 cell noCPT: inconclusive; HT1080-NT tox: -2%; ELG1 repair inh: -8%; TDP1 cell CPT: inconclusive; HT1080 IDH1KD tx: -10%; IL-1B inflam inh: 25

How did O=C(c1ccc(COc2ccccc2Br)o1)N1N=C(C(F)F)CC1(O)C(F)F (centres undefined) do in these assays?
TDP1 cell noCPT: 26µM*; HT1080-NT tox: 0%; ELG1 repair inh: -25%; TDP1 cell CPT: 18µM*; HT1080 IDH1KD tx: -4%; IL-1B inflam inh: 7
